Source: ChEMBL document CHEMBL3988442, “University of Dundee, Small-Polar-MMV Screening Library” (2021)
About 50 (0.07%) of roughly 69,000 compounds showed an effect of 50% or more. For the sample, strong results were picked, then their nearest neighbours and some compounds at random.

Target: Lysine--tRNA ligase (Plasmodium falciparum (isolate 3D7)) (UniProt Q8IDJ8)
Experiment: Pf-KRS-1 (Lysyl-RNA Synthetase-1, KRS-1, cytosolic KRS) from Plasmodium falciparum. Inhibitor assay, 384 well plate, luminescence read.
Assay type: functional
Set-up: scale not given: in the data most compounds retested in dose-response had high values
Conditions: 30 µM

Sequence of Lysine--tRNA ligase (Plasmodium falciparum (isolate 3D7)) (Q8IDJ8 1-583): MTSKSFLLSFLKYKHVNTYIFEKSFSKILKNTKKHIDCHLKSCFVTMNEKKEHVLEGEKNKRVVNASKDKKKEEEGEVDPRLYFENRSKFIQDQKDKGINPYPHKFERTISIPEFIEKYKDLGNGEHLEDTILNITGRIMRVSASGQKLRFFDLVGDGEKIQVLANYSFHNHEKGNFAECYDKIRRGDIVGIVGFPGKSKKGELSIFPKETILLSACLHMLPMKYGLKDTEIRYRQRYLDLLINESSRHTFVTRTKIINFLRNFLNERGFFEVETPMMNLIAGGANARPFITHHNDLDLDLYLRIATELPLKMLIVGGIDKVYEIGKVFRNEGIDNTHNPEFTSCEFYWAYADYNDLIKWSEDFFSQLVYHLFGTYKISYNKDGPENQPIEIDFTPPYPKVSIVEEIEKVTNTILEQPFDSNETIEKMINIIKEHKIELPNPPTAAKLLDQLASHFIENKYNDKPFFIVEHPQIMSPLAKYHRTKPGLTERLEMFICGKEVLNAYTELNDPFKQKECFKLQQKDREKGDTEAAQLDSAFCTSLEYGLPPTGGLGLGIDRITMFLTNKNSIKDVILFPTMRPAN

Q: Cn1cc(NC(=O)N2CCC2c2ccccc2)ccc1=O (stereo not given) was tested. Which Percent Effect did it give?
A: 20.1%

Q: For COc1cccc(-c2ncc(CN3C[C@@H]4CC[C@H](C3)N(C)C4=O)s2)c1, which Percent Effect is on record?
A: -4.12%

Q: How did the Percent Effect turn out when Cn1nc2c(cc1=O)CN(Cc1nc(-c3cccnc3)no1)CC2 was run?
A: -1.07%

Q: CCc1ncc2c(n1)CN(CC1CCCCO1)CC2 (stereo not given) was tested. Which Percent Effect did it give?
A: 17.1%

Q: How did the Percent Effect turn out when COc1cccc(C2CC(=O)Nc3nc(N)sc32)c1OC (stereo not given) was run?
A: 62.7%

Q: How did the Percent Effect turn out when CC1CCC(N2Cc3nc(N)ncc3C2=O)CC1 (stereo not given) was run?
A: 73.8%

Q: With O=C(c1cccnc1)N1C[C@H]2CN(Cc3cccc(F)c3)C(=O)[C@H]2C1 as the compound, how does the Percent Effect read?
A: 7.87%

Q: Which Percent Effect does the source give for O=C([C@H]1CCS(=O)(=O)[C@@H]2CN(Cc3ccc(F)cc3)C[C@H]12)N1CCCC1 here?
A: 7.12%

Q: For Cc1ccc(S(=O)(=O)N2C[C@@H]3CCN[C@@H]3C2)cc1, which Percent Effect is on record?
A: 2.57%

Q: For CC/C=C(\C)CN1CCC(CNC(=O)c2c[nH]c(=O)c(Cl)c2)C1 (stereo not given), which Percent Effect is on record?
A: -1.78%

Q: For CC(NC(=O)C1=NN(C)C(=O)CC1)c1ccccc1Cl (stereo not given), which Percent Effect is on record?
A: 7.44%

Q: How did the Percent Effect turn out when CCCn1cc(NC(=O)c2ccc(N(C)CC)cc2)ccc1=O was run?
A: 6.21%

Q: How did the Percent Effect turn out when O=c1c(CN2CCCCC2)coc2ccc(Cl)cc12 was run?
A: 62.1%

Q: For COc1ccccc1C1CC(=O)Nc2c1c(=O)[nH]n2C(C)C (stereo not given), which Percent Effect is on record?
A: -1.35%

Q: With O=C([C@H]1CN(Cc2cccnc2)C[C@H]2OCC[C@@H]12)N1CCCO1 as the compound, how does the Percent Effect read?
A: 2.79%

Q: How did the Percent Effect turn out when Cc1noc(C)c1CN1CC[C@H]2[C@@H]1CCC(=O)N2CC1CCOCC1 was run?
A: 3.41%

Q: With Cn1ncc2c1NC(=O)CC2c1c(F)cccc1Cl (stereo not given) as the compound, how does the Percent Effect read?
A: 2.46%

Q: c1ncc2c(n1)CN(CC1CCCCO1)CC2 (stereo not given) was tested. Which Percent Effect did it give?
A: 84.6%

Q: CO[C@H]1CN(CC2CCOCC2)[C@@H]2CCCO[C@H]12 was tested. Which Percent Effect did it give?
A: 3.3%

Q: c1ccc(CO[C@@H]2CN(Cc3ccoc3)[C@@H]3COC[C@@H]32)nc1 was tested. Which Percent Effect did it give?
A: -0.514%

Q: With CC(O)CCn1ccc2[nH]c(=O)c(C#N)cc2c1=O (stereo not given) as the compound, how does the Percent Effect read?
A: 58.6%

Q: Fc1ccccc1CN1C[C@@H]2OCCN(c3ncccn3)[C@@H]2C1 was tested. Which Percent Effect did it give?
A: -1.46%

Q: Which Percent Effect does the source give for COc1cccc(C2SCC(=O)Nc3ccsc32)c1OC (stereo not given) here?
A: 1.9%

Q: Cn1cc(NC(=O)N2CCCC2c2ccccn2)ccc1=O (stereo not given) was tested. Which Percent Effect did it give?
A: 78.9%

Q: How did the Percent Effect turn out when Cc1nnsc1CN1C[C@H]2CC[C@@H]1CN(Cc1ccccc1)C2 was run?
A: 2.23%

Q: With COc1ccc(C2CC(=O)NCc3nc(N(C)C)sc32)c(O)c1 (stereo not given) as the compound, how does the Percent Effect read?
A: 1.01%

Q: O=C(N1CCCC1)N1C[C@H]2CCC[C@@]2(COCc2ccccn2)C1 was tested. Which Percent Effect did it give?
A: 2.76%

Q: For COc1ccc(OC)c(C2CC(=O)Nc3nc(N4CCOCC4)sc32)c1 (stereo not given), which Percent Effect is on record?
A: 84.5%

Q: How did the Percent Effect turn out when COC(=O)c1ccc(CNC(=O)Nc2ccc(=O)n(C)c2)cc1 was run?
A: -0.542%

Q: Which Percent Effect does the source give for CCCn1nc2c(cc1=O)CN(CC1CCCCO1)CC2 (stereo not given) here?
A: 8.29%

Q: With COC(=O)c1ccc2ccn(CC3CCCCO3)c(=O)c2c1 (stereo not given) as the compound, how does the Percent Effect read?
A: 78.6%

Q: CNc1nc2c(s1)C(c1c(F)cccc1Cl)CC(=O)N2 (stereo not given) was tested. Which Percent Effect did it give?
A: 70%

Q: How did the Percent Effect turn out when O=c1[nH]c2c(c(=O)n1C1CCCCC1)CCC2Nc1ccccn1 (stereo not given) was run?
A: 28.1%

Q: Which Percent Effect does the source give for Fc1cnc(N2CCO[C@H]3CN(CC4CCC4)C[C@H]32)nc1 here?
A: -1.14%

Q: Which Percent Effect does the source give for CNc1nc2c(s1)C(c1cc(Cl)ccc1F)CC(=O)N2 (stereo not given) here?
A: 44.9%

Q: How did the Percent Effect turn out when Cn1nc2c(cc1=O)CN(Cc1nc(C3CC3)no1)CC2 was run?
A: 8.16%

Q: With O=C(c1cnc2[nH]c(=O)[nH]c(=O)c2c1)N1CCCC1C1CCCCC1 (stereo not given) as the compound, how does the Percent Effect read?
A: 2.68%

Q: Which Percent Effect does the source give for Cn1nc2c(cc1=O)CN(Cc1nc(C(C)(C)C)no1)CC2 here?
A: 70.1%

Q: With c1coc(-c2nc3c(c(N4CCCN5CCC[C@H]5C4)n2)CCNCC3)c1 as the compound, how does the Percent Effect read?
A: 0.644%

Q: COc1ccc(OC)c(C2SCC(=O)Nc3n[nH]cc32)c1 (stereo not given) was tested. Which Percent Effect did it give?
A: 4.67%

Q: COCc1nc2cc(NCc3csc(C)n3)ccc2o1 was tested. Which Percent Effect did it give?
A: 10.7%

Q: CCOCC1CN(Cc2ccc(OC)cc2)Cc2nn(C)cc21 (stereo not given) was tested. Which Percent Effect did it give?
A: -4.8%

Q: CN(Cc1ccco1)[C@@H]1CN(CC2CCOCC2)C[C@@H]2CCCO[C@@H]21 was tested. Which Percent Effect did it give?
A: -0.34%

Q: For CNC(=O)[C@@H]1COC[C@H]2CN(C(=O)COc3ccccc3)C[C@H]21, which Percent Effect is on record?
A: 5.31%

Q: How did the Percent Effect turn out when COCc1nc2cc(NCc3sc(C)nc3C)ccc2o1 was run?
A: 58.6%

Q: With CCn1ncnc1C1CC(=O)NCc2nc(N3CCOCC3)sc21 (stereo not given) as the compound, how does the Percent Effect read?
A: 0.366%

Q: For O=C(c1ccco1)N1CC[C@@H]2O[C@H](COCC3CCOCC3)CC[C@@H]21, which Percent Effect is on record?
A: 0.363%

Q: How did the Percent Effect turn out when N#Cc1cccc(C(=O)Nc2ccc([C@@H](O)[C@H]3COCC(=O)N3)cc2)c1 was run?
A: 5.33%

Q: For O=C(NC1CC(F)(F)C1)[C@]12COC[C@H]1CN(Cc1ccsc1)C2, which Percent Effect is on record?
A: 3.2%

Q: For O=C1CO[C@@H]2CN(Cc3nccs3)C[C@H]2N1Cc1ccncc1, which Percent Effect is on record?
A: 3.56%

Q: With CN(C)C(=O)N1C[C@@H]2CC[C@H](C1)N(Cc1nnc(C3CC3)o1)C2 as the compound, how does the Percent Effect read?
A: 1.65%

Q: For CC(C)CN1Cc2nc(N3CCC(O)CC3)ncc2C1=O, which Percent Effect is on record?
A: 4.55%

Q: With COc1ncccc1C(=O)N1C[C@@H]2COC[C@]2(CN(C)C)C1 as the compound, how does the Percent Effect read?
A: -2.56%

Q: Which Percent Effect does the source give for COCc1nc2cc(NCc3scnc3C)ccc2o1 here?
A: 13.6%

Q: For CO[C@H]1CCN(C2CCC2)[C@@H]2CN(Cc3ccncc3)C[C@H]12, which Percent Effect is on record?
A: 3%

Q: How did the Percent Effect turn out when c1cnnc(N[C@@H]2CC[C@@H]3CN(Cc4c[nH]c5ccccc45)C[C@@H]32)c1 was run?
A: 0.669%

Q: CCCOC(C)Cn1ccc2[nH]c(=O)c(C#N)cc2c1=O (stereo not given) was tested. Which Percent Effect did it give?
A: 61.2%

Q: COc1ccc(C2CCCN2c2nnc(C)s2)c(OC)c1 (stereo not given) was tested. Which Percent Effect did it give?
A: -1.09%

Q: COCCn1cc(NC(=O)C(C)CCc2ccccc2F)ccc1=O (stereo not given) was tested. Which Percent Effect did it give?
A: 34.2%

Q: With COC(=O)c1ccc2ccn(CC3CCCO3)c(=O)c2c1 (stereo not given) as the compound, how does the Percent Effect read?
A: 12.9%
